The whole screen tested about 330,000 compounds, of which about 1,900 (0.58%) were called active.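 The calls were made as follows: active = inhibition of aptamer binding above 40%, roughly 3 SD of noise, on plates passing a quality check; inactive = the rest.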 Only a selection was taken, and actives are over-represented in it overall.
molecular target: Beta-adrenergic receptor kinase 1 (Homo sapiens) (UniProt P25098); assay: compounds blocking aptamer binding on GRK2 – biochemical, human GRK2, bead flow cytometry, HTS, primary screen (AID 488847); details: FAM-aptamer displacement from GRK2, at 10 µM, hits give high values;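 also: median bead fluorescence of bound FAM aptamer so fluorescent compounds give negative values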
Sequence (P25098 whole entry, looked up): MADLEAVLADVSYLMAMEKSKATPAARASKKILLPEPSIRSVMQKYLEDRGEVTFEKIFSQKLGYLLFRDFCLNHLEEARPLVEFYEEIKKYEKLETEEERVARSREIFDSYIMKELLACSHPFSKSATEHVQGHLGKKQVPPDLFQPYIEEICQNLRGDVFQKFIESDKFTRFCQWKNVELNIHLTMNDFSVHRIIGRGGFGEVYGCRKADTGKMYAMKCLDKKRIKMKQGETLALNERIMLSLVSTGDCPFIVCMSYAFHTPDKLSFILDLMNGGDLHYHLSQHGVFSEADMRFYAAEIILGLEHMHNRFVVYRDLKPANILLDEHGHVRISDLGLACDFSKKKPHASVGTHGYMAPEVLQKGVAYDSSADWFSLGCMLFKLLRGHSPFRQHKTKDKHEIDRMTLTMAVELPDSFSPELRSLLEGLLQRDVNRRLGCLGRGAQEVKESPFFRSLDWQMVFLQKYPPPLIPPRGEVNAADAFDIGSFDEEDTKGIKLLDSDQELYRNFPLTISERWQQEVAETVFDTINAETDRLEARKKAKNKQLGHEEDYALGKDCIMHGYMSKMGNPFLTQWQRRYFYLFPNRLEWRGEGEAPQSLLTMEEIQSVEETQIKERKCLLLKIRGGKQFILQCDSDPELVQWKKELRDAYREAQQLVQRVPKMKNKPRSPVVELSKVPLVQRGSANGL

Structure (SMILES) | inhibition of aptamer binding
Cc1ccc(-n2c(C)cc(/C=C3\C(=O)NC(=O)N(C)C3=O)c2C)cc1C | 3% (inactive)
O=C1NC(=O)C(C/C=C/c2ccccc2)C(=O)N1 | 1% (inactive)
COc1ccc(Br)cc1CNCCc1cccc(Cl)c1 | 0% (inactive)
O=C1NC(=O)N(Cc2ccco2)C(=O)/C1=C\c1cccn1CCOc1ccccc1 | 5% (inactive)
Cc1c(C(=O)O)cccc1-n1c(C)cc(/C=C2\C(=O)NC(=O)N(c3ccc4c(c3)OCO4)C2=O)c1C | 75% (active)
O=C1NC(=O)N(Cc2ccco2)C(=O)/C1=C\c1ccc(-c2ccc(F)cc2)o1 | 15% (inactive)
CC[N+]1(C)CCCC(OC(=O)C(O)(c2ccccc2)c2ccccc2)C1 (stereo not given) | 0% (inactive)
CN(C)CC1CCCCC1OC(=O)c1ccc(Cl)c(Cl)c1 (stereo not given) | 0% (inactive)
COc1ccc(N2C(=O)/C(=C/c3ccco3)C(=O)NC2=S)cc1 | 96% (active)
Cc1cc(C=C2C(=O)NC(=O)NC2=O)c(C)n1-c1ccncc1 | 2% (inactive)

Source: PubChem BioAssay AID488847 (NMMLSC, 2010)
